# Laboratory results as given in ChEMBL document CHEMBL3988442, “University of Dundee, Small-Polar-MMV Screening Library” (2021).
# The campaign covered roughly 48,000 compounds. About 13,000 (27%) showed an effect of 50% or more. This is one part of the list.
# Test system: Wolbachia pipientis
# Experiment: Anti-Wolbachia Cell-Based Screen
# Assay type: functional
# Set-up: scale not given: in the data most compounds retested in dose-response had high values
# Conditions: 5 µM
row,SMILES,Percent Effect
1,Fc1ccccc1CN1CCC(c2n[nH]c(C3CC3)n2)CC1,-0.8499%
2,CN(C)c1nc2c(c(N3CCCC4(CC3)CNC(=O)O4)n1)CCCC2 (centres undefined),98.47%
3,CN(C)c1ccc(NC(=O)c2cccc(N(C)C)c2)nc1,-10.74%
4,CCc1nc(CCn2ccc3nc(OC)c(C#N)cc3c2=O)no1,0.8236%
5,Cc1nc(N(C)Cc2cccc(O)c2)nc2cc(S(C)(=O)=O)ccc12,-16.37%
6,O=C(Cc1ccc2c(c1)OCO2)N1CCN(c2cnccn2)CC1,-5.983%
7,CCOc1ccc(CN2CC[C@@](C)(O)[C@@H](Cc3ccccc3)C2)cn1,4.384%
8,CC(=O)N1CCC(NC(=O)CN2CCCc3c(F)ccc(C)c32)CC1,96.3%
9,Cc1cccc(OC2CCN(C(=O)NCCn3ccnc3)CC2)c1C,-9.4%
10,CS(=O)(=O)N1CCOCC2(CCN(Cc3ccc[nH]3)CC2)C1.O=C(O)C(F)(F)F,-6.777%
11,CC(Cc1cnccn1)NC(=O)COc1ccc(F)cc1F (centres undefined),0.5787%
12,Cc1c(C(=O)N2CCC(N3CCCCC3)CC2)n(C)c2ccc(Cl)cc12,0.1052%
13,O=S(=O)(C1CC1)N1CCc2ncc(Cn3cccn3)n2CC1,-13.53%
14,CCOc1cccc(CN2CCCC(Nc3ccc(F)cc3)C2)c1O (centres undefined),-11.06%
15,Cc1ccc(F)cc1NC(=O)NCC(C)N1CCOCC1 (centres undefined),9.148%
16,O=C(Cc1ccccn1)N1CCn2cc(Cn3cncn3)nc2C1,22.42%
17,CC(O)CN1CCN(C(=O)CN(C)c2ccc(Cl)cn2)CC1 (centres undefined),-12.66%
18,Cc1ccc(N2CC[C@H]3CO[C@H](CN(C)Cc4ccco4)[C@H]3C2)nn1.O=C(O)C(F)(F)F.O=C(O)C(F)(F)F,95.46%
19,O=C1CCCN1Cc1nnc2n1CCN(Cc1ccco1)C2,88.52%
20,Cc1ccc(F)cc1S(=O)(=O)Nc1cnc(N2CCCC2)nc1,3.743%
21,COCC(=O)N1CCC(Nc2ccnc3ccc(Cl)cc23)CC1,-6.533%
22,Cc1n[nH]c(C)c1CC(=O)N1CCC2(CC1)CN(C)CCN2C,-2.947%
23,O=C(CCc1ccsc1)N1CCC(N2CCNC2=O)CC1,88.84%
24,CCOc1cc(CNC(=O)NC2CC=CC2)ccc1OC(F)F,-3.557%
25,Cc1noc(C)c1CC(=O)N1CCC(c2ccn3nccc3n2)CC1,116.9%

row,SMILES,Percent Effect
1,FC(F)(F)c1ccc(CNC[C@H]2COCc3nc4cccnc4n32)cc1,-6.835%
2,CC(CC(F)(F)F)NCc1ccccc1-n1ccnc1 (centres undefined),3.95%
3,COc1ccc(C(C)NCc2c[nH]nc2C)cc1Br.Cl (centres undefined),2.435%
4,CCn1cc(C(=O)N2CCCC3(CCC(=O)N(CCC(C)C)C3)C2)cn1 (centres undefined),12.9%
5,CC(C)C1CN(S(=O)(=O)Cc2cccc(C#N)c2)CCS1 (centres undefined),-6.809%
6,Cc1ccc(C(=O)N(C)Cc2csc(Br)c2)c(=O)[nH]1,125.8%
7,c1cnnc(N2CCCC(NCc3nnc(-c4ccco4)o3)C2)c1 (centres undefined),5.713%
8,COc1ccc(CNC(=O)N2CCOCC2C2CC2)c(C)c1 (centres undefined),-4.702%
9,Cn1ccnc1CN(CCO)C(=O)c1nc2ccccc2s1,-11.45%
10,CCCC(=O)NCC(=O)NC1CC(C)(C)Cc2oc(C)cc21 (centres undefined),-3.424%
11,Cc1nc(C)n(CCNC(=O)C(C)n2ccnc2C(C)C)n1 (centres undefined),-3.784%
12,Cc1c(NCC(C)(C)C)cccc1C(=O)NCc1ncnn1C,-8.622%
13,CCC(NS(=O)(=O)c1ccc(C(=O)NC2CC2)cc1)c1ccnn1C (centres undefined),-9.031%
14,O=C(c1ccc2c(c1)CCCC2)N1CCn2ncnc2C1,90.14%
15,OC1(CN2CCCC2)COCCN(c2ncnc3[nH]ccc23)C1 (centres undefined),7.822%
16,COCC(=O)N1Cc2cnc(Cc3ccc(OC)cc3)nc2C1,-9.911%
17,CCc1nc(C2CCCN(c3nccc(N4CCCC4)n3)C2)no1 (centres undefined),-11.44%
18,CCCSc1ncc(Cl)c(C(=O)NC(CCSC)C(=O)O)n1 (centres undefined),125.3%
19,CO[C@H]1CCN(S(=O)(=O)c2cn(C)cn2)[C@H]1Cc1ccccc1.O=C(O)C(F)(F)F,1.513%
20,CO[C@H]1CCN(S(=O)(=O)c2cn(C)cn2)[C@H]1Cc1cccnc1.O=C(O)C(F)(F)F.O=C(O)C(F)(F)F,-4.938%
21,CCOc1ccc(CN(C)C2CCN(c3cc(C)nn3C)C2=O)cc1 (centres undefined),-7.061%
22,Cc1nnc(C(C)NCC2(c3c(F)cccc3F)CCCC2)o1 (centres undefined),5.955%
23,O=C(O)C(F)(F)F.O=C(O)C(F)(F)F.O=C(O)C(F)(F)F.c1cncc(COCC2CN(Cc3cccnc3)Cc3ccnn3C2)c1 (centres undefined),11.05%
24,COCCn1cc(C(=O)N2CCCC2c2cc(C)on2)c2ccccc21 (centres undefined),-11.13%
25,CCn1cnnc1CNC(=O)c1cc(Cl)ccc1O,6.278%

row,SMILES,Percent Effect
1,CCC(CNC1CCN(C(=O)N(C)C)CC1)Oc1ccccc1C (centres undefined),14.11%
2,Cc1ccc(-c2nc(CNCC3CN(C)CCO3)co2)c(C)c1 (centres undefined),99.3%
3,O=C(c1cscn1)N1C[C@H]2CN(Cc3nccs3)C[C@H]2C1,-12.17%
4,c1cncc(-c2noc(CCNc3ncnc4c3CCNCC4)n2)c1,-0.2436%
5,O=S(=O)(Nc1cnn(C2CCOCC2)c1)c1ccc(F)c(F)c1,-11.58%
6,CC(C)COCc1cncc2c1CCN(Cc1cnn(C)c1)C2.O=C(O)C(F)(F)F.O=C(O)C(F)(F)F,-4.372%
7,O=C1NCC2(CCCN(c3ncnc4c3CCC4)CC2)O1 (centres undefined),82.73%
8,COCCN(Cc1ccco1)Cc1nc(-c2ccsc2)no1,17.38%
9,Cc1ccccc1CN1CCC2(COCc3cnc(N(C)C)nc32)C1.O=C(O)C(F)(F)F (centres undefined),-3.264%
10,O=C(c1ccccn1)N1Cc2nccn2CC(COc2cccnc2)C1 (centres undefined),-5.974%
11,CCCC(O)CN1CCC(=O)N(Cc2ccccc2)Cc2ccccc21 (centres undefined),123.8%
12,CN1CCOC(CNC(=O)CCCOc2ccccc2F)C1 (centres undefined),-10.92%
13,Cc1noc(C)c1CNC(=O)NCCOc1ccc(F)cc1F,-6.419%
14,CCS(=O)(=O)CC(C)N(C)C(=O)COc1ccccc1C#N (centres undefined),95.28%
15,CN1C[C@@H]2CN(C(=O)C3CC=CC3)C[C@@H]2C1=O,-1.664%
16,CN(Cc1noc(C2CC2)n1)C1CCN(CCn2cc(C#N)cn2)C1 (centres undefined),90.88%
17,Cc1noc(C)c1CC(=O)NCCc1cccs1,21.95%
18,Cc1ncc(CN2CCc3c(nc(-c4ccccn4)[nH]c3=O)C2)n1C,100.8%
19,COC(=O)c1ccc(N2CCN(C(=O)c3ccncc3)C(C)C2)cc1 (centres undefined),-9.258%
20,O=C(O)C(F)(F)F.O=C(c1cccnc1)N1C[C@@H](c2ccccc2)[C@@]2(CCNC2=O)C1,-21.16%
21,Cc1noc(C)c1CN1CCN(CCN(C)C)c2ncccc2C1.O=C(O)C(F)(F)F.O=C(O)C(F)(F)F.O=C(O)C(F)(F)F,0.7067%
22,CN(C)C(=O)[C@@H]1CCO[C@@H]2CCN(CCOCc3ccccc3)C[C@H]21.O=C(O)C(F)(F)F,110%
23,COC(=O)c1ccc2ccn(CC3CCCO3)c(=O)c2c1 (centres undefined),-4.095%
24,Cc1nn(C)cc1C1=NS(=O)(=O)N(C)C(C(=O)Nc2ccc(Br)cc2)=C1,160.2%
25,COCCN1CCC2(CCCN(Cc3ccoc3)C2)C1=O.O=C(O)C(F)(F)F (centres undefined),89.97%

row,SMILES,Percent Effect
1,CN(C)C(=O)CN1CCC2(COCc3cnc(-c4ccccc4)nc32)C1 (centres undefined),100.5%
2,COc1ccc(CC(=O)N2CCCC(n3cc(C)cn3)C2)cc1F (centres undefined),-2.795%
3,COC[C@@]12CCC[C@@H]1CN(C(=O)N1CCCC1)C2,106.2%
4,CNC(=O)Cc1cc2nccc(-c3c(OC)cccc3OC)n2n1,105.1%
5,Cc1oc(-c2ccoc2)nc1CN1CCCCC1CCn1cccn1 (centres undefined),3.711%
6,COc1cccc(CN2CCCC(c3nn(C)c4nccnc34)C2)c1.Cl (centres undefined),110.8%
7,N#Cc1cc2c(nc1SCc1cc(O)nc(O)n1)CCCC2,96.26%
8,CCc1noc(C)c1C(=O)N1CCC(c2[nH]ncc2S(C)(=O)=O)C1 (centres undefined),111.9%
9,Cc1nn(C)c(N2CCOCC2)c1CNC1CCc2ccccc2C1 (centres undefined),-5.455%
10,CC(C)NC(=O)N1CCC(c2nnc3n2CCNC3)CC1,121.8%
11,CC(C)C(=O)N1CCN(C(=O)c2cc(Cl)no2)[C@H]2CS(=O)(=O)C[C@H]21,-5.437%
12,Cc1cc(N2CCN(c3nc4ccccc4cc3CO)CC2)nc(C)n1,9.089%
13,O=C(CO)N1CCCC(N2CCN(c3ccccc3F)CC2)C1 (centres undefined),13.62%
14,CC(C)c1nc(CN(C)C(=O)Cn2nc3ccccc3n2)no1,-13.5%
15,O=C(c1cnc(-c2cccs2)s1)N1CCCN2CCCC2C1 (centres undefined),13.8%
16,COc1ccc2cc(C3CN(C(=O)CCNC(C)=O)CCO3)ccc2c1 (centres undefined),-5.377%
17,Cc1cc(CC(=O)NCC(O)c2ccc(OC(F)F)cc2)n[nH]1 (centres undefined),-1.889%
18,O=C(Nc1ccnc(OC2CCOC2)c1)c1ccc(F)cc1Cl (centres undefined),-10.63%
19,Cc1nc(CNC(=O)CC2C(=O)NCCN2CCC(C)C)n[nH]1 (centres undefined),13.35%
20,CCn1cc(CNCc2ccc(C(=O)OC)cc2)c(C)n1,153.8%
21,C[C@@H](NC(=O)c1ccc(Cl)cc1)c1onc(-c2cccnc2)c1C(=O)O.Cl,-10.74%
22,COc1ccc(F)c(F)c1CN1CCC2(CC1)[C@H](O)C[C@@H]2OCCN,1.725%
23,O=C(O)C(F)(F)F.c1ccc(CCNCC2Cn3nncc3CO2)cc1 (centres undefined),-6.101%
24,O=C(Nc1c(N2CCCC2)cccc1N1CCCC1)c1cnccn1,-1.067%
